Source: PubChem BioAssay (NCATS)
Records with an inconclusive call do not appear. Activity calls are given as the source filed them. The call rests on the fitted dose curve; in most records, active means well fitted cell-killing curve with a large enough effect; inconclusive means small, poorly fitted or top-dose-only effect, or effect the other way; inactive means flat fitted curve, though single readings scatter.

Key:
Experiment in all cases: Primary qHTS to identify gynecologic anti-cancer compounds using libraries of approved drugs and bioactive compounds (AID 1345084); further: nearly all actives have a fitted effect of over 55% in size
C33A = settings: Gynecologic cancer cell panel viability, ATPlite luminescence, 48 h; series mostly up to 57.5 µM
Method in brief: (§1)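 Luminescence from the ATPlite ATP-monitoring reagent indicates viable cell number; lower signal means cytotoxicity. Cells received compound 16 h after seeding and were exposed for 48 h across five concentrations.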

CAOV3 = settings: Gynecologic cancer cell panel viability, ATPlite luminescence, 48 h; series mostly up to 57.5 µM
Method in brief: as §1

CASKI = settings: Gynecologic cancer cell panel viability, ATPlite luminescence, 48 h; series mostly up to 57.5 µM
Method in brief: as §1

Es-2 = settings: Gynecologic cancer cell panel viability, ATPlite luminescence, 48 h; series mostly up to 57.5 µM
Method in brief: as §1

HeLa = settings: Gynecologic cancer cell panel viability, ATPlite luminescence, 48 h; series mostly up to 57.5 µM
Method in brief: as §1

Hek293T = settings: Gynecologic cancer cell panel viability, ATPlite luminescence, 48 h, control line for the selectivity index; series mostly up to 57.5 µM
Method in brief: as §1

JEG-3 = settings: Gynecologic cancer cell panel viability, ATPlite luminescence, 48 h; series mostly up to 57.5 µM
Method in brief: as §1

OV90 = settings: Gynecologic cancer cell panel viability, ATPlite luminescence, 48 h; series mostly up to 57.5 µM
Method in brief: as §1

PA-1 = settings: Gynecologic cancer cell panel viability, ATPlite luminescence, 48 h; series mostly up to 57.5 µM
Method in brief: as §1

SKOV3 = settings: Gynecologic cancer cell panel viability, ATPlite luminescence, 48 h; series mostly up to 57.5 µM
Method in brief: as §1

Tov-21-G = settings: Gynecologic cancer cell panel viability, ATPlite luminescence, 48 h; series mostly up to 57.5 µM
Method in brief: as §1

Tov112D = settings: Gynecologic cancer cell panel viability, ATPlite luminescence, 48 h; series mostly up to 57.5 µM
Method in brief: as §1
On the % scale 0 is the no-effect control and ±100 the full control effect.

COc1cc(O)cc2c1C(=O)OC(C)CCCCCCC2 (stereo unspecified)
inactive: Potency (C33A) | Potency (CAOV3) | outcome (CASKI) | Potency (Es-2) | Potency (HeLa) | Potency (Hek293T) | Potency (JEG-3) | Potency (OV90) | Potency (PA-1) | Potency (SKOV3) | Potency (Tov-21-G) | Potency (Tov112D)

O=C(NC1CCN(CC(F)(F)F)CC1)c1ccc(-c2cccc(F)c2)nc1
inactive: Potency (C33A) | Potency (CAOV3) | outcome (CASKI) | Potency (Es-2) | Potency (HeLa) | Potency (Hek293T) | Potency (JEG-3) | Potency (OV90) | Potency (PA-1) | Potency (SKOV3) | Potency (Tov-21-G) | Potency (Tov112D)

CC(O)C/C=C/C=C/C(=O)OC1C=C2COC(=O)C2(O)C2(C)CCCC(C)(C)C12 (stereo unspecified)
inactive: Potency (C33A) | Potency (CAOV3) | outcome (CASKI) | Potency (Es-2) | Potency (HeLa) | Potency (Hek293T) | Potency (JEG-3) | Potency (OV90) | Potency (PA-1) | Potency (SKOV3) | Potency (Tov-21-G) | Potency (Tov112D)

CC1=C(CO)C2(C)CCCC(C)(C)C2C(O)C1O (stereo unspecified)
inactive: Potency (C33A) | Potency (CAOV3) | outcome (CASKI) | Potency (Es-2) | Potency (HeLa) | Potency (Hek293T) | Potency (JEG-3) | Potency (OV90) | Potency (PA-1) | Potency (SKOV3) | Potency (Tov-21-G) | Potency (Tov112D)

CC1=C(CO)CC(C(C)C2CCC3C4CC=C5CC(OC6OC(COC7OC(CO)C(O)C(O)C7O)C(O)C(O)C6O)CC(O)C5(C)C4CCC23C)OC1=O (stereo unspecified)
inactive: Potency (C33A) | Potency (CAOV3) | outcome (CASKI) | Potency (Es-2) | Potency (HeLa) | Potency (Hek293T) | Potency (JEG-3) | Potency (OV90) | Potency (PA-1) | Potency (SKOV3) | Potency (Tov-21-G) | Potency (Tov112D)

On1ncc(C2CCNCC2)c1-c1cccc(-c2ccccc2)c1
inactive: Potency (C33A) | Potency (CAOV3) | outcome (CASKI) | Potency (Es-2) | Potency (HeLa) | Potency (Hek293T) | Potency (JEG-3) | Potency (OV90) | Potency (PA-1) | Potency (SKOV3) | Potency (Tov-21-G) | Potency (Tov112D)

CC1=C2C(=O)C=C(CO)C2[C@H]2OC(=O)[C@H](C)[C@@H]2[C@@H](OC(=O)Cc2ccc(O)cc2)C1 (stereo partly specified)
inactive: Potency (C33A) | Potency (CAOV3) | outcome (CASKI) | Potency (Es-2) | Potency (HeLa) | Potency (Hek293T) | Potency (JEG-3) | Potency (OV90) | Potency (PA-1) | Potency (SKOV3) | Potency (Tov-21-G) | Potency (Tov112D)

CCOC(=O)C1=C(N)Oc2ccc(Cl)cc2C1C(C#N)C(=O)OCC (stereo unspecified)
inactive: Potency (C33A) | Potency (CAOV3) | outcome (CASKI) | Potency (Es-2) | Potency (HeLa) | Potency (Hek293T) | Potency (JEG-3) | Potency (OV90) | Potency (PA-1) | Potency (SKOV3) | Potency (Tov-21-G) | Potency (Tov112D)

CC1(O)CC(O)C2C(C(=O)O)=COC(OC3OC(CO)C(O)C(O)C3OC(=O)/C=C/c3ccc(O)cc3)C21 (stereo unspecified)
inactive: Potency (C33A) | Potency (CAOV3) | outcome (CASKI) | Potency (Es-2) | Potency (HeLa) | Potency (Hek293T) | Potency (JEG-3) | Potency (OV90) | Potency (PA-1) | Potency (SKOV3) | Potency (Tov-21-G) | Potency (Tov112D)

CC1(C)CC[C@]2(C(=O)O[C@@H]3O[C@H](CO)[C@@H](O)[C@H](O)[C@H]3O)CC[C@]3(C)C(=CCC4[C@@]5(C)CC[C@H](O[C@@H]6O[C@H](C(=O)O)[C@@H](O[C@@H]7O[C@H](CO)[C@@H](O)[C@H](O)[C@H]7O)[C@H](O)[C@H]6O)C(C)(C)C5CC[C@]43C)C2C1 (stereo partly specified)
inactive: activity change, negative = cytotoxicity (C33A) -1.25% [at 11.6 µM] | activity change, negative = cytotoxicity (CAOV3) 6.34% [at 11.6 µM] | activity change, negative = cytotoxicity (CASKI) 0.127% [at 11.6 µM] | activity change, negative = cytotoxicity (Es-2) -4.47% [at 11.6 µM] | activity change, negative = cytotoxicity (HeLa) 6.83% [at 11.6 µM] | activity change, negative = cytotoxicity (Hek293T) 3.96% [at 11.6 µM] | activity change, negative = cytotoxicity (JEG-3) -0.8% [at 11.6 µM] | activity change, negative = cytotoxicity (OV90) 3.65% [at 11.6 µM] | activity change, negative = cytotoxicity (PA-1) 12% [at 11.6 µM] | activity change, negative = cytotoxicity (SKOV3) 7.57% [at 11.6 µM] | activity change, negative = cytotoxicity (Tov-21-G) 4.63% [at 11.6 µM] | activity change, negative = cytotoxicity (Tov112D) 2.05% [at 11.6 µM]

CCN=C1N[C@@H]2[C@@H](O)[C@H](O)[C@@H](CO)O[C@@H]2S1
inactive: Potency (C33A) | Potency (CAOV3) | outcome (CASKI) | Potency (Es-2) | Potency (HeLa) | Potency (Hek293T) | Potency (JEG-3) | Potency (OV90) | Potency (PA-1) | Potency (SKOV3) | Potency (Tov-21-G) | Potency (Tov112D)

C[C@@H]1CC[C@]2(C(=O)O[C@@H]3O[C@H](CO[C@@H]4O[C@H](CO)[C@@H](O[C@@H]5O[C@@H](C)[C@H](O)[C@@H](O)[C@H]5O)[C@H](O)[C@H]4O)[C@@H](O)[C@H](O)[C@H]3O)CC[C@]3(C)C(=CCC4[C@@]5(C)C[C@@H](O)[C@H](O)[C@@](C)(CO)C5CC[C@]43C)C2[C@H]1C (stereo partly specified)
inactive: activity change, negative = cytotoxicity (C33A) -0.2% [at 11.6 µM] | activity change, negative = cytotoxicity (CAOV3) -4.15% [at 11.6 µM] | activity change, negative = cytotoxicity (CASKI) 20.3% [at 11.6 µM] | activity change, negative = cytotoxicity (Es-2) -3.91% [at 11.6 µM] | activity change, negative = cytotoxicity (HeLa) 11% [at 11.6 µM] | activity change, negative = cytotoxicity (Hek293T) -0.706% [at 11.6 µM] | activity change, negative = cytotoxicity (JEG-3) 0.915% [at 11.6 µM] | activity change, negative = cytotoxicity (OV90) -1.43% [at 11.6 µM] | activity change, negative = cytotoxicity (PA-1) 6.43% [at 11.6 µM] | activity change, negative = cytotoxicity (SKOV3) 21.1% [at 11.6 µM] | activity change, negative = cytotoxicity (Tov-21-G) 3.06% [at 11.6 µM] | activity change, negative = cytotoxicity (Tov112D) 3.29% [at 11.6 µM]

Cc1ccc2nc(NC(=O)CSc3nc4c(c(=O)n3-c3ccc(F)cc3)SCC4)sc2c1
inactive: Potency (C33A) | Potency (CAOV3) | outcome (CASKI) | Potency (Es-2) | Potency (HeLa) | Potency (Hek293T) | Potency (JEG-3) | Potency (OV90) | Potency (PA-1) | Potency (SKOV3) | Potency (Tov-21-G) | Potency (Tov112D)
